Screens deposited in PubChem by several laboratories.
Most compounds without a hit are left out; they make up all but 2.6% or so of the library.
CF NFkB inh: cystic fibrosis NF-kB activation inhibition | KKLEB NF-kB-GFP reporter, PAF-induced, GFP fluorescence overnight | inhibition, % at 5 µM | actives 0.86% (n = 360,000);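 active = at least 50% inhibition at 5 µM, scaled per plate between neutral and stimulator controls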;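 also: PAF is a Pseudomonas aeruginosa culture filtrate used as stimulus; plate controls were PAF-stimulated DMSO wells for no effect and unstimulated DMSO wells for full effect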
TROY signal inh: blocks TROY-dependent signaling in reporter cells. Q293 LMP1-TROYcd NF-kB luciferase reporter, 4 h. inhibition, % at 10 µM. actives 0.98% (n = 360,000). AID 1347056;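 active = compounds whose plate-normalised and pattern-corrected inhibition of the luciferase reporter signal at the single screening dose is 50% or more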
EWS-Fli block: EWS/Fli transcriptional activity inhibition; A673 NR0B1-luciferase reporter, viability-normalised; inhibition, % at 12.6 µM; actives 0.67% (n = 350,000);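 active = mean inhibition of at least 50% after viability correction, with every replicate also passing that limit; inconclusive = mean reaches 50% but only one of two replicates passes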;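 also: firefly luciferase signal divided by Alamar Blue viability fluorescence both relative to DMSO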
KKLEB cytotox: CF airway cell cytotoxicity counter-screen; KKLEB CF airway cells viability, ATPlite luminescence, overnight; active compounds read low; cells stimulated with P. aeruginosa culture filtrate; activity change (cytotoxicity), % at 5 µM; actives 0.36% (n = 360,000);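 active = corrected activity change at or below -50% at 5 µM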
TWEAK Fn14 block: TWEAK-Fn14 signaling inhibition | TWEAK-stimulated Fn14 reporter cells, luciferase luminescence, 8 h | inhibition, % at 10 µM | actives 2% (n = 360,000) | AID 1159606; in the data active = inhibition above about 50%
LGR2 inh: inhibitors of bursicon-induced Drosophila LGR2 receptor cAMP signaling; HEK293 LGR2, CRE-luciferase, bursicon-stimulated, 4 h; inhibition, % at 9.99 µM; actives 0.35% (n = 380,000); AID 720647;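 active = drop in luminescence signal, shown as inhibition above about 50% in the replicate tests, limit read from the data, passing the limit was not always enough; inconclusive = probably only some replicates passing the limit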;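 also: agonist challenge used bursicon conditioned medium at about half maximal strength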
* = called active by the depositor; ? = inconclusive; nt = not tested or not shown.

SMILES	CF NFkB inh	TROY signal inh	EWS-Fli block	KKLEB cytotox	TWEAK Fn14 block	LGR2 inh
Cc1ccc(S(=O)(=O)N2CCC(C(=O)N3CCN(c4ccccn4)CC3)CC2)cc1	-11	-3	nt	12	76*	-3
COc1ccc(Cn2c(SCc3ccc(C)cc3)nc3cc(OC)c(OC)cc3c2=N)cc1Cl	96*	27	nt	-94*	-2	nt
C[C@@H]1CN([C@@H](C)CO)C(=O)c2cc(N(C)C)ccc2O[C@H]1CN(C)Cc1ccc(-c2ccccc2)cc1	nt	nt	0	nt	nt	1
COc1ccc(NC(=O)c2oc3ccccc3c2NC(=O)COc2ccccc2OC)c(OC)c1	54*	0	nt	-54*	-48	nt
CCN(CC)C(=O)C1CCCN(c2ncnc3c2cnn3-c2ccc(Cl)cc2)C1 (stereo not given)	-1	63*	37	-6	71*	7
CC(C)C#Cc1ccc([C@H]2[C@H](C#N)N(C(=O)CN(C)C)[C@H]2CO)cc1	nt	nt	6	nt	nt	-30
CCc1nnc(NC(=O)c2cccc(OC)c2)s1	-6	-36	nt	7	22	nt
O=C1CC(c2ccccc2)=NN1c1ccccc1	49	52*	7	4	-18	-1
N#C/C(=C/c1cn(-c2ccccc2)nc1-c1cccc(S(=O)(=O)N2CCOCC2)c1)C(=O)NCc1ccco1	51*	-11	-7	-57*	-44	-5
O=c1[nH]c2ccccc2cc1CN(Cc1cccnc1)S(=O)(=O)c1ccc(Cl)cc1	25	-16	-1	-21	-9	17
C[C@@H]1CN([C@H](C)CO)C(=O)c2cc(NC(=O)Nc3ccc4c(c3)OCO4)ccc2O[C@@H](C)CCCCO[C@@H]1CN(C)C(=O)Cc1ccccc1	nt	nt	-4	nt	nt	13
Clc1ccc(CN2CCc3c([nH]c4ccccc34)C2)cc1Cl	2	-3	57*	-24	-2	20
COC(=O)C[C@H]1CC[C@H]2[C@H](COc3ccc(NC(=O)Nc4ccc(Cl)cc4)cc3C(=O)N2C)O1	nt	nt	27	nt	nt	5
COc1ccc(-c2cc3nc(CCl)[nH]c(=O)c3s2)cc1	9	-2	35	-23	63*	68*
Cn1cnc([N+](=O)[O-])c1S(=O)(=O)Oc1ccc(Cl)cc1	94*	47	64*	-98*	15	-9
O=C(CCCC(=O)N(c1ccc2c(c1)OCCO2)C(C(=O)NC1CCCCC1)c1ccc(Cl)cc1)Nc1ccccn1 (stereo not given)	0	3	3	0	63*	1
COc1ccc(-c2nc(-c3ccc4c(c3)OCO4)[nH]c2-c2ccc(OC)cc2)cc1	-22	32	nt	1	56*	11
O=S(=O)(Nc1ccc(F)cc1Cl)c1ccc(-c2cnc(C3CC3)o2)cc1	40	52*	57*	-14	22	6
Cc1cc(-c2ccccc2)n2ncc(-c3ccccc3)c2n1	-4	74*	38	-30	89*	60*
COc1ccc(-c2cc(=O)oc3c(C)c(OC(C)C(C)=O)ccc23)cc1 (stereo not given)	19	29	5	-8	-16	-22
COc1ccc2nc(NC(=O)c3cc(C)oc3C)sc2c1	-5	-26	nt	-7	3	nt
O=c1c2cnn(-c3ccccc3)c2nc(-c2ccco2)n1-c1ccccc1	-14	16	nt	-4	55*	nt
C=CCN1C(=O)/C(=C/c2ccc(OC(C)=O)c(OCC)c2[N+](=O)[O-])SC1=S	54*	43	-123	-44	60*	20
CC(=O)Nc1cccc(C(=O)OC(C)C(=O)NCc2ccc3c(c2)OCO3)c1 (stereo not given)	-27	-3	0	16	8	5
Cc1cc(C)nc(SCC(=O)Nc2ccnc3ccccc23)n1	6	15	2	11	33	-8
SMILES	CF NFkB inh	TROY signal inh	EWS-Fli block	KKLEB cytotox	TWEAK Fn14 block	LGR2 inh
COC(=O)c1ccc2nc(NC(=O)C(C)(C)C)sc2c1	3	81*	54*	-50*	96*	64*
Cc1c(Cc2ccccc2)sc(/N=C/c2ccc3ccccc3c2)c1C(N)=O	35	-64	nt	-24	60*	nt
Cn1cccc1Cc1nnc(SCC(=O)N2CCc3ccccc32)n1-c1ccc(F)cc1	17	10	3	3	57*	-5
O=C(NCc1cccc(Cl)c1)c1cc(COc2ccc3ncccc3c2)on1	14	53*	-3	-10	61*	nt
CCOc1cccc(C(=O)Nc2cccc(-c3nnc(-c4ccccc4)o3)c2)c1	-1	24	-24	-3	49	0
COc1ccc(CCNC(=O)c2ccc(Cl)c(S(=O)(=O)N3CCCCCC3)c2)cc1	14	44	22	-20	60*	16
CCCNC(=O)N1C[C@@H]2[C@H](c3ccccc31)[C@@H](CO)N2C(=O)Nc1ccc(F)cc1	nt	nt	-3	nt	nt	10
O=C(c1ccc(F)cc1)N1CC(=O)N2[C@H](C1)[C@H](c1ccc(C#CC3CC3)cc1)[C@@H]2CO	nt	nt	-3	nt	nt	23
Fc1ccc(Nc2nc(NCc3ccco3)c3ccccc3n2)cc1	45	46	16	-50	62*	32
O=C(O)CCCCCN1C(=O)/C(=C/c2cn(-c3ccccc3)nc2-c2cccs2)SC1=S	68*	35	9	-9	27	25
CC(C)=CCC/C(C)=C/CNC(=O)C[C@H]1C[C@H](C(=O)N2CCOCC2)[C@@]2(C)c3[nH]c4ccc(Cl)cc4c3CCN2C1=O	29	51*	36	-14	51*	63*
CCSc1nc(-c2ccccc2)c(C#N)c(=O)[nH]1	-4	4	nt	9	7	nt
CC1CCCC(NC(=O)COC(=O)CN2C(=O)C3CCCCC3C2=O)C1C (stereo not given)	-14	11	2	1	50*	-16
COc1ccc(C(=O)NN(C)c2nc(-c3ccccc3)nnc2C(F)(F)F)cc1	1	13	nt	-4	17	nt
O=C(Nc1ccc(F)cc1)N1CC(=O)N2[C@H](CO)[C@@H](c3ccc(-c4ccccc4)cc3)[C@@H]2C1	nt	nt	60*	nt	nt	-10
CCn1c(C)cc(/C=C2\NC(=O)N(CC(=O)Nc3cccc(C)c3)C2=O)c1C	9	1	nt	3	-17	nt
C[C@H](CO)N1C[C@H](C)[C@H](CN(C)C(=O)Nc2ccccc2)Oc2cc(C#Cc3ccccc3)ccc2S1(=O)=O	nt	nt	9	nt	nt	-16
CCc1ccc2c(c1)C(=O)c1ccccc1C2=O	-24	-67	-103	3	-36	nt
Cc1oc2c(Cl)c(Cl)c(O)c(CN(C)C)c2c1C(=O)c1ccc(Cl)cc1	51*	48	3	13	75*	24
c1ccc(-c2sc3ccccc3c2-c2ccc(OCCN3CCCCC3)cc2)cc1	-8	-2	13	-11	-10	-1
O=C(O)CCCc1ccc2c(c1)CCc1ccccc1-2	-24	27	63*	-2	56*	-21
C=CCn1c(SCC(=O)c2[nH]c(C)c(C(=O)OCC)c2C)nc2scc(-c3ccc(OC)c(OC)c3)c2c1=O	56*	16	nt	-42	-56	-2
